Records with an inconclusive call do not appear. A call without a number means that no potency is given here. The source made the active and inactive calls. The call rests on the fitted dose curve; in most records, active means well fitted inhibition curve with a large enough effect; inconclusive means small, poorly fitted or top-dose-only effect; inactive means flat fitted curve, though single readings scatter.
What was measured:
Test in all cases: qHTS profiling for inhibitors of Plasmodium falciparum proliferation (AID 504749); further: nearly all actives have a fitted effect of over 60% in size
Details in all cases: P. falciparum in erythrocytes, SYBR Green DNA, 72 h; series mostly up to 28.7 µM
[1] = tested on: CP201
Procedure, shortened: (§1)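 Readout was DNA-dye fluorescence from lysed cultures, ex 485/em 535 nm. Parasitized red cells had grown 72 h with compound; data scaled between 0.29 uM artemisinin and DMSO wells and corrected using vehicle-only plates.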

[2] = tested on: CP203
Procedure, shortened: as §1

[3] = tested on: CP211
Procedure, shortened: as §1

[4] = tested on: CP217
Procedure, shortened: as §1

[5] = tested on: CP238
Procedure, shortened: as §1

[6] = tested on: CP247
Procedure, shortened: as §1

[7] = tested on: CP250
Procedure, shortened: as §1

[8] = tested on: CP252
Procedure, shortened: as §1

[9] = tested on: CP215
Procedure, shortened: as §1

[10] = tested on: CP237
Procedure, shortened: as §1
Potency means the concentration at half of the fitted maximal effect.

Row | Compound | Potency [1] | Potency [2] | Potency [3] | Potency [4] | Potency [5] | Potency [6] | Potency [7] | Potency [8] | Potency [9] | Potency [10]
1 | CC(=O)OCC(=O)[C@@]1(OC(C)=O)[C@@H](C)C[C@H]2[C@@H]3C[C@H](F)C4=CC(=O)C=C[C@]4(C)[C@@]3(F)[C@@H](O)C[C@@]21C | inactive | inactive | inactive | inactive | inactive | inactive | inactive | inactive |  | 
2 | NC(CS)C(=O)O (centres undefined) | inactive |  | inactive |  |  |  |  |  |  | 
3 | CC(=O)N/N=C/c1ccc([N+](=O)[O-])o1 | inactive | inactive |  |  | inactive |  |  |  | inactive | 
4 | COc1cc(OC)cc(OC)c1 | inactive |  | inactive | inactive | inactive | inactive | inactive | inactive | inactive | inactive
5 | COc1cccc2c1C(=O)c1c(O)c3c(c(O)c1C2=O)C[C@@](O)(C(C)=O)C[C@@H]3O[C@H]1C[C@H](N)[C@H](O)[C@H](C)O1 | 9.53 µM (active) |  | 3.79 µM (active) | 1 µM (active) | 3.98 µM (active) | 1.41 µM (active) | 1 µM (active) | 1.12 µM (active) | 7.57 µM (active) | 1 µM (active)
6 | CCN1CCC[C@H]1CNC(=O)c1c(OC)ccc(Br)c1OC | inactive | inactive | inactive | inactive | inactive |  | inactive | inactive | inactive | 
7 | Cc1c(N(C)CS(=O)(=O)O)c(=O)n(-c2ccccc2)n1C | inactive | inactive | inactive | inactive | inactive | inactive | inactive | inactive |  | inactive
8 | Cc1c(F)c(N2CCNC(C)C2)cc2c1c(=O)c(C(=O)O)cn2C1CC1 (centres undefined) | inactive |  | inactive | inactive | inactive | inactive | inactive | inactive | inactive | inactive
9 | CCCCCCCCCCCCCCNCCO | inactive | inactive | inactive | inactive |  | 10 µM (active) |  |  |  | 4.47 µM (active)
10 | COCc1c(C(C)C)nc(C(C)C)c(/C=C/[C@@H](O)C[C@@H](O)CC(=O)O)c1-c1ccc(F)cc1 | inactive | inactive | inactive | inactive | inactive |  | inactive | inactive |  | inactive
11 | O=C(COc1ccc(Cl)cc1)N1CCN(Cc2ccc3c(c2)OCO3)CC1 | inactive |  | inactive | inactive | inactive | inactive | inactive | inactive | inactive | inactive
12 | C#C[C@]1(O)CC[C@H]2[C@@H]3CCc4cc(OC5CCCC5)ccc4[C@H]3CC[C@@]21C | inactive |  | inactive | inactive | inactive | inactive | inactive | inactive | inactive | inactive
13 | COc1ccc(CCN2CCC(Nc3nc4ccccc4n3Cc3ccc(F)cc3)CC2)cc1 | 7.57 µM (active) |  | 15.1 µM (active) | 3.55 µM (active) | 3.55 µM (active) | 3.98 µM (active) | 2.24 µM (active) | 3.16 µM (active) |  | 2.24 µM (active)
14 | CCCCC(CC)CN=C(N)NC(N)=NCCCCCCN=C(N)NC(N)=NCC(CC)CCCC (centres undefined) | 1.69 µM (active) |  | 1.51 µM (active) | 3.16 µM (active) | 1 µM (active) | 1.12 µM (active) | 0.891 µM (active) | 1.26 µM (active) | 1.69 µM (active) | 1.26 µM (active)
15 | N[C@H](CO)C(=O)O | inactive |  | inactive | inactive | inactive | inactive | inactive | inactive |  | inactive
16 | O=C1OC(c2ccc(O)cc2)(c2ccc(O)cc2)c2ccccc21 | inactive |  | inactive | inactive | inactive | inactive | inactive | inactive | inactive | inactive
17 | CCCCCCCCCCCCCCCCCC(=O)OCC(O)CO (centres undefined) | inactive |  | inactive | inactive | inactive | inactive | inactive | inactive | inactive | inactive
18 | CN(C)CCCOc1nn(Cc2ccccc2)c2ccccc12 | inactive |  | inactive | inactive | inactive |  | inactive | inactive | inactive | 3.16 µM (active)
19 | CCCCOc1ccc(C(=O)CCN2CCCCC2)cc1 | inactive |  | inactive | inactive | inactive | inactive | inactive | inactive | inactive | inactive
20 | Cc1cccc(C)c1NC(=O)CN1CCN(CCCC(c2ccc(F)cc2)c2ccc(F)cc2)CC1 | inactive |  | inactive |  | inactive | inactive | inactive | inactive | inactive | 
21 | CCOC(=O)/C=C(C)/C=C/C=C(C)/C=C/c1c(C)cc(OC)c(C)c1C | inactive |  | inactive |  |  |  |  |  | inactive | inactive
22 | Oc1c(Cl)cc(Cl)cc1Sc1cc(Cl)cc(Cl)c1O | inactive |  | inactive | inactive | inactive | inactive | inactive | inactive | inactive | inactive
23 | CC1=C(C(=O)OC(C)C)C(c2cccc([N+](=O)[O-])c2)C(C(=O)OC2CN(C(c3ccccc3)c3ccccc3)C2)=C(N)N1 (centres undefined) | 7.57 µM (active) |  | 6.75 µM (active) | 6.31 µM (active) | 8.91 µM (active) | 10 µM (active) | 8.91 µM (active) | 10 µM (active) | 7.57 µM (active) | 12.6 µM (active)
24 | C[C@@H]1C[C@H]2[C@@H]3CCC4=CC(=O)C=C[C@]4(C)[C@@]3(F)[C@@H](O)C[C@]2(C)[C@H]1C(=O)CO | inactive |  | inactive | inactive | inactive | inactive | inactive | inactive | inactive | 
25 | CC(O)C(=O)O (centres undefined) | inactive |  | inactive | inactive | inactive | inactive | inactive | inactive |  | inactive
26 | Nc1ccc(C(=O)Nc2ccccc2N)cc1 | inactive |  | inactive | inactive | inactive | inactive | inactive | inactive | inactive | inactive
27 | NC(CO)(CO)CO | inactive |  | inactive | inactive | inactive | inactive | inactive | inactive | inactive | inactive
28 | O=C(OCCOCCO)c1ccccc1Nc1cccc(C(F)(F)F)c1 | inactive |  | inactive | inactive | inactive | inactive | inactive | inactive | inactive | inactive
29 | CC/C(=C(/CC)c1ccc(O)cc1)c1ccc(O)cc1 | inactive |  | inactive | inactive | inactive | inactive | inactive | inactive | inactive | inactive
30 | COc1c(C)c2c(c(O)c1C/C=C(\C)CCC(=O)O)C(=O)OC2 | 5.73 µM (active) |  | 4.55 µM (active) | 2.51 µM (active) | 3.16 µM (active) |  | 3.16 µM (active) | 2.51 µM (active) | 3.22 µM (active) | 3.55 µM (active)
